Experimental data: the supplement of paper PMC7366291
Structures can show the parent of a compound that is named as a salt. ± gives the standard deviation or the standard deviation of the averaged measurements.

Legend:
Details in all cases: 25 µM; exposure: 24-48 hpf
[1] = test system: Danio rerio Tg(wt1b:EGFP) embryo, pronephros; test: glomerular separation, fold change vs DMSO control; higher = glomeruli further apart (abnormal)
Summary of the method: (§1)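 Dechorionated Tg(wt1b:EGFP) zebrafish embryos were exposed to 25 μM compound in 0.5% DMSO, HEPES-buffered E3 with 0.003% PTU, from 24 to 48 hpf at 28.5°C. Pronephroi were imaged dorsally in agarose-filled 96-well plates (470 nm, 10 z-slices). On maximum projections, 16 reference points were set manually in Fiji and a macro computed distances and angles. Values more than 2 SD from the feature mean were excluded. Each feature is a fold change relative to the mean of same-day DMSO controls.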

[2] = test system: Danio rerio Tg(wt1b:EGFP) embryo, pronephros; test: glomerular width (mean of left and right), fold change vs DMSO control; higher = wider glomerulus
Summary of the method: as §1

[3] = test system: Danio rerio Tg(wt1b:EGFP) embryo, pronephros; test: fraction of imaged embryos annotated as normal kidney; higher = less nephrotoxic; extreme values may be limits of the assay
Summary of the method: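 Dechorionated Tg(wt1b:EGFP) zebrafish embryos were exposed in 12-well plates to 25 μM compound in 0.5% DMSO, 5 mM HEPES-buffered E3 with 0.003% PTU, from 24 to 48 hpf at 28.5°C. Tricaine-anaesthetised larvae were oriented dorsally in agarose-filled 96-well plates, and pronephroi were imaged by widefield fluorescence (470 nm, 10 z-slices). Each embryo was manually annotated from maximum projections. The read-out is the fraction of embryos per treatment assigned to the normal-kidney category.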

[4] = test system: Danio rerio Tg(wt1b:EGFP) embryo, pronephros; test: pronephric angle neck segment to proximal convoluted tubule (mean of left and right), fold change vs DMSO control; higher = larger pronephric angle
Summary of the method: as §1

Compound	glomerular separation [1]	glomerular width [2]	fraction of imaged embryos annotated as normal kidney [3]	pronephric angle neck segment [4]
COC(=O)Nc1nc2cc(C(=O)c3ccccc3)ccc2[nH]1 [Mebendazole]	4.75 ± 1.7	0.552 ± 0.014	0	1.91 ± 0.057
COc1ccc(C[C@@H]2c3cc(OC)c(OC)cc3CC[N@+]2(C)CCC(=O)OCCCCCOC(=O)CC[N@@+]2(C)CCc3cc(OC)c(OC)cc3[C@H]2Cc2ccc(OC)c(OC)c2)cc1OC [Cisatracurium besylate]	0.571 ± 0.3	1.21 ± 0.0036	0.833	0.984 ± 0.035
Clc1ccc(C(Cn2ccnc2)OCc2ccsc2Cl)c(Cl)c1 (stereo unspecified) [Tioconazole]	1.29 ± 0.51	0.965 ± 0.013	0.417	1.21 ± 0.085
CC[C@@]1(O)C(=O)OCc2c1cc1n(c2=O)Cc2cc3c(CN(C)C)c(O)ccc3nc2-1 [Topotecan]	1.74 ± 0.72	0.793 ± 0.022	0.727	1.27 ± 0.062
CN(C)CCc1c[nH]c2ccc(C[C@H]3COC(=O)N3)cc12 [Zolmitriptan]	0.75 ± 0.13	0.941 ± 0.034	0.833	1.03 ± 0.019
CCCC(=O)Nc1ccc(OCC(O)CNC(C)C)c(C(C)=O)c1 (stereo unspecified) [Acebutolol hydrochloride]	1.43 ± 0.56	1.06 ± 0.075	0.75	0.9596 ± 0.0066
CC(=O)Oc1ccccc1C(=O)Oc1ccccc1C(=O)O [Acetylsalicylsalicylic acid]	1.33 ± 0.59	0.971 ± 0.085	0.833	1.017 ± 0.0041
Nc1ccc(S(=O)(=O)Nc2ncccn2)cc1 [Sulfadiazine]	0.947 ± 0.41	1.03 ± 0.031	0.917	0.9587 ± 0.0092
COC(=O)C1=C(C#N)NC(C)=C(C(=O)OC(C)C)C1c1cccc([N+](=O)[O-])c1 (stereo unspecified) [Nilvadipine]	4.44 ± 1.4	0.7 ± 0.04	0.167	1.09 ± 0.17
